Test results: PubChem BioAssay (NCATS)
Records with an inconclusive call do not appear. The source made the active and inactive calls. The call rests on the fitted dose curve; in most records, active means well fitted inhibition curve with a large enough effect; inconclusive means small, poorly fitted or top-dose-only effect; inactive means flat fitted curve, though single readings scatter.

target: Glutathione peroxidase 1 (Homo sapiens) (UniProt P07203); test: Primary qHTS Assay for Inhibitors of Recombinant Selenoprotein Glutathione Peroxidase 1 (GPX1) (AID 1845191); details: recombinant GPX1, GR-coupled NADPH fluorescence, 15 min; series mostly up to 48.8 µM; activity, negative = inhibition: at the top concentration
Sequence (P07203 whole entry, looked up): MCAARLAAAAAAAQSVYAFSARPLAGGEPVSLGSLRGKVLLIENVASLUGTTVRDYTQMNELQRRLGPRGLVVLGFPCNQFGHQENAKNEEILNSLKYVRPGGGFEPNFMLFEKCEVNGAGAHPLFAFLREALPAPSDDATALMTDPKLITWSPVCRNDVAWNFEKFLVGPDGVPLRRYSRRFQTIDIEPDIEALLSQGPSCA
In short: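 10 nM GPX1 + cpd, 30 min RT; start w/ 1 mM GSH, 0.5 mM cumene hydroperoxide, 0.5 mM NADPH, 100 nM GR, 0.01% BSA; buffer 50 mM Tris-HCl pH 7.5, 2 mM EDTA, 150 mM NaCl; Fl 340/450, 0 & 15 min.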
Further: nearly all actives have a fitted effect of over 65% in size.
On the % scale 0 is the no-effect control and ±100 the full control effect.

Compound	activity, negative = inhibition	outcome	Potency
C=C1C(=O)O[C@@H]2C[C@]3(C)[C@@H](CCC(C)O)[C@@H]3C[C@H]12 (stereo partly drawn)	-7.06% (inactive)	–	–
CC(=O)O[C@@H]1C2=C(O)C(=O)[C@](C)(OC(C)=O)C(=O)C2=CO[C@@]12O[C@@H](C)CC[C@H]2OC(C)=O	-19% [at 27.7 µM] (inactive)	–	–
NC(=O)N1CCC(CC(=O)N2CCC(C3c4ncc(Br)cc4CCc4cc(Cl)cc(Br)c43)CC2)CC1 (stereo not drawn)	–	inactive	–
C/C=C(/C)C(=O)O[C@H]1C=C(CO)C(=O)[C@H](OC(=O)/C(C)=C/CO)[C@H]1C(C)C	-18.1% [at 27.7 µM] (inactive)	–	–
O=C(NC1CCN(CCCCC2(C(=O)NCC(F)(F)F)c3ccccc3-c3ccccc32)CC1)c1ccccc1-c1ccc(C(F)(F)F)cc1	–	–	inactive
CC(C)C[C@@H](C(=O)N[C@@H](Cc1ccc(OCc2ccccc2)cc1)C(=O)NC(C)(C)C)N(C)Cc1ccc(C(C)(C)C)cc1	-10.2% (inactive)	–	–
COc1cc(-c2cn(C3CCc4c(F)cccc4N(CC(F)(F)F)C3=O)nn2)ccc1-n1cnc(C)c1 (stereo not drawn)	–	inactive	–
CC(=O)OC[C@]12[C@H](OC(C)=O)C(=O)[C@@H]3[C@@H](O)[C@@]14O[C@@]3(C)COC(=O)c1cccnc1[C@@H](C)[C@H](C)C(=O)O[C@@H]([C@H](O)[C@@H]2OC(C)=O)[C@]4(C)O	-15% [at 15.3 µM] (inactive)	–	–
NCCOc1cc(C(=O)Nc2cc(OCCN)c3ccccc3n2)nc(C(=O)Nc2cc(OCCN)c3ccccc3n2)c1	–	–	inactive
Cc1c(C(=O)NCc2cccnc2)nn(-c2ccc(Cl)cc2Cl)c1-c1ccc(Cl)cc1	–	inactive	–
O=C1Nc2ccccc2-c2nc3ccccc3c(=O)n2-c2c(O)cccc21	-9.21% [at 27.7 µM] (inactive)	–	–
COc1ccc([C@H](Cc2ccncc2)c2ccccc2)cc1OC1CCCC1	-10.2% (inactive)	–	–
CCN(CC)CCCCCCNc1cc(OC)cc2c(C)ccnc12	–	inactive	–
C=C(C(=O)O)[C@@H]1CC=C(CCC(C)=O)[C@@H](C)CC1	-15.5% (inactive)	–	–
COc1ccccc1C(=O)Nc1cc2c(cc1N1CCCC1)n(C)c(=O)n2C	–	inactive	–
COc1ccc(-c2ccccc2)cc1NS(=O)(=O)c1cc(Cl)cc(Cl)c1O	-17.7% [at 27.7 µM] (inactive)	–	–
N#Cc1cnc2c(Cl)cc(NCc3cn(CCN4CCCCCC4)nn3)cc2c1Nc1ccc(F)c(Cl)c1	–	inactive	–
C=C1C(=O)O[C@@H]2C[C@H](C)[C@@H]3CC(=O)[C@H](O)[C@@]3(C)C[C@H]12	-14.5% (inactive)	–	–
CC1(C)SCCN(S(=O)(=O)c2ccc(Oc3ccncc3)cc2)[C@H]1C(=O)NO	3.08% (inactive)	–	–
COc1cc2c(cc1OCCCN1CCCC1)N=C(N)C21CCC1	–	–	inactive

Compound	activity, negative = inhibition	outcome	Potency
CCn1c(=O)c(-c2ccc(-c3cncs3)cc2Cl)cc2cnc(Nc3ccc(N4CCN(C)CC4)cc3)nc21	-2.38% (inactive)	–	–
Cc1[nH]c2ccc(F)cc2c1-c1nc2c3cccnc3c3ncccc3c2[nH]1	–	inactive [at 98.3 µM]	–
CNCCC(c1cccs1)c1ccc(O)c2ccccc12 (stereo not drawn)	-26.8% (inactive)	–	–
Cc1ccc(NC(=O)C(C)C)cc1C1CCN(Cc2ccc(Oc3ccc(F)c(F)c3)cc2)CC1	–	inactive	–
O=C(NO)c1ccc(CC(=O)N(CCO)c2ccccc2)cc1	–	inactive	–
C#CCNCc1cc2cc(OCc3ccccc3)ccc2[nH]1	–	inactive	–
CN1CC[C@@H](c2c(O)cc(O)c3c(=O)cc(-c4ccc(C(F)(F)F)cc4Cl)oc23)[C@@H]1CO	-25.1% (inactive)	–	–
Cc1[nH]c(/C=C2\C(=O)Nc3ccc(F)cc32)c(C)c1C(=O)NCCN1CCCC1	–	–	inactive
C/C1=C/CCC2=CC(OC2=O)C(C)(C)/C=C/C1=O (stereo not drawn)	-8.08% (inactive)	–	–
CC(C)c1cccc(C(C)C)c1NC(=O)Nc1ccc(Sc2ccc([N+](=O)[O-])cc2)cc1	–	inactive	–
C=C1C(=O)O[C@@H]2/C=C(\CO)CC/C=C(/C=O)C[C@@H](O)[C@@H]12	–	inactive	–
CC1CCCC[C@H]2C(=O)C=C[C@H](O)[C@@H]2CC(=O)O1 (stereo partly drawn)	-15.1% (inactive)	–	–
C/C=C/[C@@H]1C=C[C@@H]2C[C@H](C)CC[C@H]2[C@]1(C)/C(O)=C1/C(=O)[C@@H](CO)N(C)C1=O	-15.3% [at 27.7 µM] (inactive)	–	–
CCC(CC)Nc1nc(C)c(-c2ccc(OC(F)(F)F)cc2OC)nc1OC	4.41% (inactive)	–	–
CCOC(=O)c1cnn(-c2ccccc2)c1NC(=O)c1cc2nc(-c3ccco3)cc(C(F)(F)Cl)n2n1	–	inactive	–
CC(O)C(C)n1ncn(-c2ccc(N3CCN(c4ccc(OCC5COC(Cn6cncn6)(c6ccc(Cl)cc6Cl)O5)cc4)CC3)cc2)c1=O (stereo not drawn)	–	inactive	–
CN(C)[C@@H]1CCc2[nH]c3ccc(NC(=O)c4ccc(F)cc4)cc3c2C1	-11.6% (inactive)	–	–
C[C@@H](NC(=O)C(=O)c1c[nH]c2ccc([N+](=O)[O-])cc12)c1ccccc1	-17.1% (inactive)	–	–
Clc1ncoc1-c1c[nH]c2ccccc12	-6.68% (inactive)	–	–

target: Phospholipid hydroperoxide glutathione peroxidase GPX4 (Homo sapiens) (UniProt P36969); test: Primary qHTS Assay for Inhibitors of Recombinant Selenoprotein Glutathione Peroxidase 4 (GPX4) (AID 1845192); details: recombinant GPX4, GR-coupled NADPH fluorescence, 15 min; series mostly up to 50 µM; activity change, negative = inhibition: at the top concentration
Sequence (P36969 whole entry, looked up): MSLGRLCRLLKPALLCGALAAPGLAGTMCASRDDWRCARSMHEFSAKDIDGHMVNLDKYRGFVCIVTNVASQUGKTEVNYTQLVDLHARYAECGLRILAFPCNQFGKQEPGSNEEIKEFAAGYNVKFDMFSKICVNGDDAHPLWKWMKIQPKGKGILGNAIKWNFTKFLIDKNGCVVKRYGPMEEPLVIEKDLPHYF
In short: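 NADPH consumption, followed by fluorescence at 340/450 nm between 0 and 15 min, reports GPX4 activity via coupled glutathione reductase (100 nM). Enzyme 200 nM was pre-exposed to compound 30 min; 0.5 mM cumene hydroperoxide and 1 mM GSH served as substrates.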

Compound	activity change, negative = inhibition	Potency	outcome
C=C1C(=O)O[C@@H]2C[C@]3(C)[C@@H](CCC(C)O)[C@@H]3C[C@H]12 (stereo partly drawn)	3.21% (inactive)	–	–
CC(=O)O[C@@H]1C2=C(O)C(=O)[C@](C)(OC(C)=O)C(=O)C2=CO[C@@]12O[C@@H](C)CC[C@H]2OC(C)=O	-10.8% [at 27.8 µM] (inactive)	–	–
NC(=O)N1CCC(CC(=O)N2CCC(C3c4ncc(Br)cc4CCc4cc(Cl)cc(Br)c43)CC2)CC1 (stereo not drawn)	-0.959% (inactive)	–	–
C/C=C(/C)C(=O)O[C@H]1C=C(CO)C(=O)[C@H](OC(=O)/C(C)=C/CO)[C@H]1C(C)C	-3.69% [at 27.8 µM] (inactive)	–	–
O=C(NC1CCN(CCCCC2(C(=O)NCC(F)(F)F)c3ccccc3-c3ccccc32)CC1)c1ccccc1-c1ccc(C(F)(F)F)cc1	–	inactive	–
CC(C)C[C@@H](C(=O)N[C@@H](Cc1ccc(OCc2ccccc2)cc1)C(=O)NC(C)(C)C)N(C)Cc1ccc(C(C)(C)C)cc1	-20.2% (inactive)	–	–
COc1cc(-c2cn(C3CCc4c(F)cccc4N(CC(F)(F)F)C3=O)nn2)ccc1-n1cnc(C)c1 (stereo not drawn)	-2.57% (inactive)	–	–
CC(=O)OC[C@]12[C@H](OC(C)=O)C(=O)[C@@H]3[C@@H](O)[C@@]14O[C@@]3(C)COC(=O)c1cccnc1[C@@H](C)[C@H](C)C(=O)O[C@@H]([C@H](O)[C@@H]2OC(C)=O)[C@]4(C)O	-9.68% [at 15.3 µM] (inactive)	–	–
NCCOc1cc(C(=O)Nc2cc(OCCN)c3ccccc3n2)nc(C(=O)Nc2cc(OCCN)c3ccccc3n2)c1	–	inactive	–
Cc1c(C(=O)NCc2cccnc2)nn(-c2ccc(Cl)cc2Cl)c1-c1ccc(Cl)cc1	-7.7% (inactive)	–	–
O=C1Nc2ccccc2-c2nc3ccccc3c(=O)n2-c2c(O)cccc21	-7.26% [at 27.8 µM] (inactive)	–	–
COc1ccc([C@H](Cc2ccncc2)c2ccccc2)cc1OC1CCCC1	-4.97% (inactive)	–	–
CCN(CC)CCCCCCNc1cc(OC)cc2c(C)ccnc12	-1.45% (inactive)	–	–
C=C(C(=O)O)[C@@H]1CC=C(CCC(C)=O)[C@@H](C)CC1	-9.56% (inactive)	–	–
COc1ccccc1C(=O)Nc1cc2c(cc1N1CCCC1)n(C)c(=O)n2C	4.61% (inactive)	–	–
COc1ccc(-c2ccccc2)cc1NS(=O)(=O)c1cc(Cl)cc(Cl)c1O	-3.55% [at 27.8 µM] (inactive)	–	–
N#Cc1cnc2c(Cl)cc(NCc3cn(CCN4CCCCCC4)nn3)cc2c1Nc1ccc(F)c(Cl)c1	-4.28% (inactive)	–	–
C=C1C(=O)O[C@@H]2C[C@H](C)[C@@H]3CC(=O)[C@H](O)[C@@]3(C)C[C@H]12	-7.63% (inactive)	–	–
CC1(C)SCCN(S(=O)(=O)c2ccc(Oc3ccncc3)cc2)[C@H]1C(=O)NO	-1.65% (inactive)	–	–
COc1cc2c(cc1OCCCN1CCCC1)N=C(N)C21CCC1	–	inactive	–

Compound	activity change, negative = inhibition	Potency	outcome
CCn1c(=O)c(-c2ccc(-c3cncs3)cc2Cl)cc2cnc(Nc3ccc(N4CCN(C)CC4)cc3)nc21	-1.85% (inactive)	–	–
Cc1[nH]c2ccc(F)cc2c1-c1nc2c3cccnc3c3ncccc3c2[nH]1	–	–	inactive
CNCCC(c1cccs1)c1ccc(O)c2ccccc12 (stereo not drawn)	-13.2% (inactive)	–	–
Cc1ccc(NC(=O)C(C)C)cc1C1CCN(Cc2ccc(Oc3ccc(F)c(F)c3)cc2)CC1	-19% (inactive)	–	–
O=C(NO)c1ccc(CC(=O)N(CCO)c2ccccc2)cc1	1.24% (inactive)	–	–
C#CCNCc1cc2cc(OCc3ccccc3)ccc2[nH]1	-8.37% (inactive)	–	–
CN1CC[C@@H](c2c(O)cc(O)c3c(=O)cc(-c4ccc(C(F)(F)F)cc4Cl)oc23)[C@@H]1CO	-0.826% (inactive)	–	–
Cc1[nH]c(/C=C2\C(=O)Nc3ccc(F)cc32)c(C)c1C(=O)NCCN1CCCC1	–	inactive	–
C/C1=C/CCC2=CC(OC2=O)C(C)(C)/C=C/C1=O (stereo not drawn)	-13.9% (inactive)	–	–
CC(C)c1cccc(C(C)C)c1NC(=O)Nc1ccc(Sc2ccc([N+](=O)[O-])cc2)cc1	–	–	inactive
C=C1C(=O)O[C@@H]2/C=C(\CO)CC/C=C(/C=O)C[C@@H](O)[C@@H]12	–	–	inactive
CC1CCCC[C@H]2C(=O)C=C[C@H](O)[C@@H]2CC(=O)O1 (stereo partly drawn)	-3.18% (inactive)	–	–
C/C=C/[C@@H]1C=C[C@@H]2C[C@H](C)CC[C@H]2[C@]1(C)/C(O)=C1/C(=O)[C@@H](CO)N(C)C1=O	-5.44% [at 27.8 µM] (inactive)	–	–
CCC(CC)Nc1nc(C)c(-c2ccc(OC(F)(F)F)cc2OC)nc1OC	-19.9% (inactive)	–	–
CCOC(=O)c1cnn(-c2ccccc2)c1NC(=O)c1cc2nc(-c3ccco3)cc(C(F)(F)Cl)n2n1	0.598% (inactive)	–	–
CC(O)C(C)n1ncn(-c2ccc(N3CCN(c4ccc(OCC5COC(Cn6cncn6)(c6ccc(Cl)cc6Cl)O5)cc4)CC3)cc2)c1=O (stereo not drawn)	-11.7% (inactive)	–	–
CN(C)[C@@H]1CCc2[nH]c3ccc(NC(=O)c4ccc(F)cc4)cc3c2C1	6.42% (inactive)	–	–
C[C@@H](NC(=O)C(=O)c1c[nH]c2ccc([N+](=O)[O-])cc12)c1ccccc1	-4.79% (inactive)	–	–
Clc1ncoc1-c1c[nH]c2ccccc12	-29% (inactive)	–	–
